# Screening data deposited in PubChem by National Center for Advancing Translational Sciences (NCATS).
# Only some compounds are listed: those with a hit (about 20% of all), similar ones and a draw of the others.
# Pf growth 48h – Primary qHTS for delayed death inhibitors of the malarial parasite plastid, 48 hour incubation. P. falciparum luciferase growth in erythrocytes, 48 h. Potency, µM (doses to about 28.7 µM), most hits filed as inhibitors. actives 5.9% (n = 310,000)
#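 Firefly luciferase activity from engineered P. falciparum reports growth; inhibitors lower the luminescent signal. Cultures contained 2% hematocrit erythrocytes at 0.1% final parasitemia.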
# Pf growth 96h – Primary qHTS for delayed death inhibitors of the malarial parasite plastid, 96 hour incubation; P. falciparum luciferase reporter growth, 96 h; Potency, µM (series often up to 28.7 µM), actives largely listed as inhibitors; actives 6.9% (n = 320,000); AID 504834, 2011
#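 Compounds incubated with erythrocytes infected by luciferase-expressing P. falciparum (2% hematocrit, 0.05% parasitemia final) for 96 hours, 37 C in 5% CO2. Growth inhibition scored as decreased luciferase luminescence.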
# Cycloheximide cs – Cycloheximide Counterscreen for Small Molecule Inhibitors of Shiga Toxin | cell reporter, cycloheximide protein synthesis inhibition counterscreen | max response, % | AID 2314, 2010 | actives 12% (n = 300,000); in the data active = max response mostly above about 13%, no sharp cut-off; inactive = mostly below about 14%; note: read at 38.3 µM for the half of the compounds with a filed dose
# HCMV inh – qHTS Assay for inhibitors of the human cytomegalovirus (HCMV). activity change, negative = inhibition, % at 57.5 µM. HFF cells, HCMV-luciferase reporter, 72 h; hits give low values. actives 4.5% (n = 410,000); in the data active = activity change below about -60%; inconclusive = no clear call, values can overlap the other calls; inactive = above about -39%
#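 HFF cells seeded 16 h at 37C, treated with compounds, infected with luciferase-reporter HCMV at MOI 1 PFU/cell; luciferase read at 72 h post infection, normalized to buffer-only and Salinomycin controls.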
# Shiga toxin inh – A qHTS for Small Molecule Inhibitors of Shiga Toxin; Vero cells, Shiga toxin protein synthesis inhibition reporter; inhibition, % at 38.7 µM; AID 2315, 2010; actives 9.2% (n = 290,000); in the data active = inhibition mostly above about 28%, no sharp cut-off; inactive = mostly below about 43%
# Numbers stand for hits; i = inactive; ? = inconclusive; nt = no result shown; + = active, no number; [ ] = another dose, or the depositor's remark. Unless noted, calls come from the whole dose curve; as a rule, active = well fitted inhibition curve with a large enough effect; inconclusive = small, poorly fitted or top-dose-only effect, or another doubt; inactive = no such curve, though single readings can be large or run the other way.
SMILES,Pf growth 48h,Pf growth 96h,Cycloheximide cs,HCMV inh,Shiga toxin inh
O=C1c2ccccc2NC(c2ccc(Br)o2)N1O (stereo not drawn),i,i,nt,i,nt
O=C(CNC(=O)c1ccco1)OCc1ccc(C(=O)Oc2ccccc2)cc1,i,?,33,i,24
O=C(CNS(=O)(=O)c1ccc(Cl)cc1)NC1CCCCC1,?,?,nt,i,nt
COC(=O)Nc1nnc(/C=C/c2ccc(OC)cc2)s1,i,i,58,i,96
COc1ccc2nc3oc(C(=O)N4CCN(c5cc(C)ccc5C)CC4)cc3cc2c1,nt,nt,nt,i,nt
COc1ccc(Cl)cc1NS(=O)(=O)c1ccc2[nH]c3c(c2c1)CCCC3,nt,nt,nt,i,nt
Cc1ccc(NC(=O)Cn2cc(S(=O)(=O)N3CCCC3)c(S(=O)(=O)N3CCCC3)c2)cc1F,nt,nt,nt,i,nt
Cc1cccc(C(O)c2ncc(-c3ccc(C(F)(F)F)cc3)[nH]2)c1C (stereo not drawn),nt,nt,nt,i,nt
COc1cccc(/C=C2\SC(N3CCCC(C)C3)=NC2=O)c1OC (stereo not drawn),i[0.00184 µM],i,17,i,56
O=C(NCCOc1ccccc1)C1CCCCC1,i,?,29.1,i,72.4
COc1ccccc1NC(=O)/C(=C\c1cccs1)NC(=O)c1ccco1,?,i,i,i,i
NS(=O)(=O)c1ccc(N/N=C/c2cn(-c3ccccc3)nc2-c2ccccc2)c([N+](=O)[O-])c1,4.15µM,?,i,-81.0,i
CCOC(=O)c1c(C)[nH]c(C(=O)OC/C(O)=C(\C#N)c2nc3ccccc3[nH]2)c1C,i,i,i,nt,i
COc1cccc(CC(NC(C)=O)C(=O)NC2CCN(c3c(Cc4ccccc4)c(C)nc4ncnn34)CC2)c1 (stereo not drawn),3.7µM,10µM,i,?,i
N#Cc1ccccc1Cn1c(=O)n(-c2ccc(F)c(Cl)c2)c(=O)c2sccc21,nt,nt,nt,i,nt
CCCS(=O)(=O)c1nc(S(=O)(=O)c2ccc(C)cc2)c(NCc2ccccc2)s1,nt,nt,nt,i,nt
[O-]/[N+](=C/c1cccnc1)c1ccc(Br)cc1,i,nt,37,i,94
COc1ccc(-c2noc(-c3cccc(Cl)c3)n2)cc1OC,i,i,i,i,i
O=C(Cn1c(=O)n(Cc2ccc(F)cc2)c(=O)c2sc3ccccc3c21)NCc1ccccc1,nt,nt,nt,i,nt
O=C(c1ccccc1)C(CCc1ccccn1)CCc1ccccn1,nt,nt,nt,i,nt
CC1(c2ccc(Cl)cc2)NC(=O)CS1 (stereo not drawn),i,0.262µM,i,i,i
COc1cccc(NC(=O)Nc2cccc(C(=O)O)c2)c1,i,?,26,i,47
O=C(Cc1c[nH]c2ccccc12)OCC(=O)c1ccccc1,i,nt,48.5,i,i
CC(=O)Nc1cc(-c2cccc(F)c2)cn2c(-c3ccc(F)c(Cl)c3)cnc12,nt,nt,nt,i,nt
CCCCN(C(=O)CSCC(=O)Nc1cccc(C)c1)c1c(N)n(CCCC)c(=O)[nH]c1=O,i,?,nt,i,nt
SMILES,Pf growth 48h,Pf growth 96h,Cycloheximide cs,HCMV inh,Shiga toxin inh
CCN(Cc1ccncc1)C(=O)c1cc(COc2c(C)cccc2C)on1,?,i,11,i,41
O=C(NCCS(=O)(=O)N1CCN(c2ccccc2)CC1)c1ccc(Br)o1,i,i,nt,i,nt
COc1ccc(NC(=O)CCC(=O)OCC(=O)c2ccc(Oc3ccc([N+](=O)[O-])cc3)cc2)cc1,i,9.3µM,i,i,i
Cc1cccn2c(=O)c3cc(C(=O)NCCN4CCOCC4)n(C)c3nc12,i,?,37,i,59
COc1cccc(NC(=S)N(CCCN2CCOCC2)C(C)c2cc3cccc(OC)c3o2)c1 (stereo not drawn),?,2.1µM,i,i,i
O=S(=O)(Nc1ccc(N2CCCCC2)cc1)c1cccs1,i,nt,41,i,60
CCCCNc1c(-c2ccc(OC)c(SC3CCCCC3)c2)nc2cc(C)ccn12,9.3µM,?,nt,i,nt
Cc1ccc(S(=O)(=O)N2CC3CCCC2C3)cc1 (stereo not drawn),1.7µM,i,i,i,i
CC(=O)NS(=O)(=O)c1ccc(NC(=O)c2ccc3c(c2)OCO3)cc1,i,?,i,i,i
COc1ccc(Br)cc1CC1C(=O)Nc2ccccc21 (stereo not drawn),nt,nt,nt,-74,nt
CCOC(=S)SCc1cn2ccccc2n1,i,i,30,i,42
O=C1OCC2=C1C(c1ccc3c(c1)OCO3)c1cc3c(cc1O2)OCO3 (stereo not drawn),nt,nt,nt,i,nt
O=C(CCCc1ccccc1)Nc1cccc(C(=O)O)c1,i,?,59.8,i,122.3
CCn1c(O)c(/C=C2\C=Nc3ccccc32)sc1=Nc1ccccc1,?,i,26.7,i,98.1
S=C(N=Nc1ccccc1)NNc1ccccc1,i,i,54,i,122
O=C(Nc1ccc(Cl)cc1C(F)(F)F)c1ccccc1Cl,i,?,12.7,?,i
Cc1ccc(NCc2ccc(O)c3ncccc23)cc1C,i,?,36,-79,54
COc1cccc(C2c3c(oc4ccc(Cl)cc4c3=O)C(=O)N2c2cc(C)on2)c1OC (stereo not drawn),i,8.3µM,i,i,i
COc1ccc(C(=O)N2CCCC(Nc3ccc(C)c(C)c3)C2)cc1 (stereo not drawn),i,i,i,i,i
O=C(COC(=O)c1c(F)cccc1F)c1ccc[nH]1,?,i,38,nt,82
CC(C)Oc1ccc(C(=O)NCCCNC(=O)c2cccnc2)cc1,i,i,i,i,i
O=Cc1ccc(-c2ccccc2C(=O)O)o1,i,i,i,i,i
COc1ccccc1NC(=S)N(Cc1ccccc1)Cc1ccccn1,i,?,i,i,i
COc1ccccc1NS(=O)(=O)c1cc(NC(=O)c2sccc2C)ccc1N1CCOCC1,?,11.7µM,i,i,i
Cc1ccc(S(=O)(=O)N2CCC(C(=O)OCC(=O)N3C(C)CCCC3C)CC2)cc1C (stereo not drawn),nt,nt,nt,i,nt
SMILES,Pf growth 48h,Pf growth 96h,Cycloheximide cs,HCMV inh,Shiga toxin inh
CCOC(=O)C1=C(C)Nc2sc(C(=O)c3ccc(F)cc3)c(N)c2C1c1ccc(C(=O)OC)cc1 (stereo not drawn),7.4µM,4.7µM,i,i,i
O=C(NCCn1ccc2ccccc21)c1cccc([N+](=O)[O-])c1,i,i,i,-80,i
CCc1ccc(CCC(=O)Nc2ccccc2C(=O)O)o1,i,?,40,i,75
Cc1c(Br)c([N+](=O)[O-])nn1CC(=O)Nc1sc2c(c1C(=O)OC(C)C)CCCC2,?,i,i,i,123
CCc1noc(C)c1C(=O)Nc1ccc(C#N)cc1,i,i,nt,i,nt
Cc1ccc(CN(C)C(=O)c2cc(S(=O)(=O)N3CCOCC3)ccc2F)o1,nt,nt,nt,i,nt
CN(C)c1ccc(C(=O)/C=C/c2ccccc2)cc1,i,i,44,i,105
